Six compounds from PubChem BioAssay can be followed below.

Activity calls are given as the source filed them.

For experiment [1], the system named is Plasmodium falciparum Sir2 (PF13_0152, Sir2A). The experiment in a line: pfSir2 binders on small-molecule microarrays, primary screen, biochemical, small-molecule microarray, 635 nm fluorescence (AID 1098).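 Note: score merges spot fluorescence intensity with its signal-to-noise ratio.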 The conditions noted are these: small-molecule microarray binding, fluorescence 635 nm; higher = more signal.
A short description of experiment [2]: small-molecule microarray binders of probe aDKK1, primary screen, biochemical, biotinylated probe, 635/667 nm fluorescence (AID 1099).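 Note: score merges 667nm spot fluorescence with signal to noise across triplicate slides.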 The conditions noted are these: higher = more signal.
Experiment [3] is described as follows: small-molecule microarray binders of probe aCHRDL2, primary screen, biochemical, biotinylated probe, 635/667 nm fluorescence (AID 1100). Particulars: higher = more signal.
Experiment [4] is described as follows: splicing luciferase reporter signal modulators, primary screen, spliceosome inhibition project, cell-based, HEK293, splice +/- reporter (AID 1101).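 Note: HEK293 cells carrying a splicing-competent luciferase reporter gene; test concentration not given here.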 Particulars: luminescence, 24 h, higher = more signal, called active from +8 up or from −8 down. On the technique in general: Reporter assays use an easily measured gene product as a stand-in for the process of interest.

The target of experiment [5] is Fibroblast growth factor 10 (Homo sapiens) (UniProt O15520). The experiment in a line: FGF10 binders on small-molecule microarrays, primary screen, biochemical, small-molecule microarray, 635 nm fluorescence (AID 1102). Particulars: FGF10 binding, fluorescence 635 nm, higher = more signal.
Experiment [6] relates to glycogen synthase kinase-3 (GSK3A per assay name; protocol says GSK3B). The experiment in a line: GSK3 binders on small-molecule microarrays, primary screen, biochemical, small-molecule microarray, 635 nm fluorescence, GSK3A (AID 1103). Note: the record names both GSK3A and GSK3B. The conditions noted are these: small-molecule microarray binding, fluorescence 635 nm; higher = more signal.
The target of experiment [7] is Epidermal growth factor receptor (Homo sapiens) (UniProt P00533). The experiment in a line: EGFR binders on small-molecule microarrays, primary screen, biochemical, small-molecule microarray, 635 nm fluorescence (AID 1104).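 Note: score merges 667 nm emission intensity with spot signal to noise over triplicate slides.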 Particulars: EGFR binding, higher = more signal.
For experiment [8], the target named is Follistatin-related protein 3 (Homo sapiens) (UniProt O95633). The experiment in a line: FSTL3 binders on small-molecule microarrays, primary screen, biochemical, small-molecule microarray, 635 nm fluorescence (AID 1105).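 Note: score merges emission near 667 nm and signal to noise per printed spot across three slides.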 The conditions noted are these: FSTL3 binding, higher = more signal.
Experiment [9] deals with Dickkopf-related protein 1 (Homo sapiens) (UniProt O94907). Put plainly: DKK1 binders on small-molecule microarrays, primary screen, biochemical, small-molecule microarray, 635 nm fluorescence scan (AID 1106).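 Note: score merges emission near 667 nm with signal to noise over three replicate slides.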 Particulars: DKK1 binding, higher = more signal.
Experiment [10] deals with Inhibin beta A chain (activin A). The experiment in a line: INHBA (activin A) binders on microarrays, primary screen, biochemical, small-molecule microarray, 635 nm fluorescence scan (AID 1107).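 Note: mouse activin A protein probed at 4.33 µg/mL on printed slides; score merges bound-protein fluorescence near 667 nm with spot signal-to-noise.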 Particulars: small-molecule microarray binding, higher = more signal.
For experiment [11], the system named is Human papillomavirus type 1a protein E7 (residues 44-93). The experiment in a line: HPV1a E7 fragment binders on microarrays, primary screen, biochemical, small-molecule microarray, residues 44-93, 635 nm fluorescence (AID 1108).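 Note: E7 fragment applied at 1 µg/mL in TBST for 1 h at 4 C; score combines spot fluorescence with its signal to noise ratio.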 The conditions noted are these: small-molecule microarray binding, fluorescence 635 nm; higher = more signal.
Experiment [12] in a line: modulators of HCV replicon luciferase signal, primary screen, HCV replication inhibitor project, Huh7 cells, luciferase reporter (AID 1109).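 Note: huh7 hepatoma cells harbouring a luciferase neomycin HCV replicon reporter; luciferase luminescence as measure of HCV replicon replication; test concentration not given here.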 Particulars: 48 h, higher = more signal. (In general: Replicon systems follow genome replication, usually without infectious particles.)
For experiment [13], the target named is Left-right determination factor 2 (Homo sapiens) (UniProt O00292). The experiment in a line: LEFTY2 binders on small-molecule microarrays, primary screen, biochemical, small-molecule microarray, 635 nm fluorescence scan (AID 1110). The conditions noted are these: LEFTY2 binding, higher = more signal.
Experiment [14] addresses Calmodulin-1 (Homo sapiens) (UniProt P0DP23). The experiment in a line: CALM1 binders on microarrays, EGTA buffer, profiling panel, biochemical, small-molecule microarray, Cy5-labelled CALM1 (AID 1111).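 Note: labelled calmodulin applied in Tris saline Tween buffer holding calcium plus EGTA and DTT.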 Particulars: Cy5-CALM1 binding fluorescence, higher = more signal.
Experiment [15] shares this target. The experiment in a line: calcium-bound CALM1 binders on microarrays, profiling panel, artefact control for SMM control-protein annotation, biochemical, small-molecule microarray, Cy5-labelled CALM1, plus calcium (AID 1112).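 Note: score merges spot fluorescence with signal to noise from triplicate slides.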 Particulars: Cy5-CALM1 binding fluorescence, higher = more signal.
Experiment [16] can be described thus: small-molecule microarray binders of probe aWnt5a, primary screen, biochemical, biotinylated probe, 635/667 nm fluorescence (AID 1113).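 Note: score merges 667 nm fluorescence intensity with signal-to-noise per printed feature.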 The conditions noted are these: higher = more signal.
Experiment [17] in a line: small-molecule microarray binders of probe aShh, primary screen, biochemical, biotinylated probe, 635/667 nm fluorescence (AID 1114).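 Note: probe is biotin-labelled aShh protein from a stem cell growth factor screen; measures binding of labelled protein to compounds printed on the slide; score merges feature fluorescence at 667 nm with signal-to-noise.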 The conditions noted are these: higher = more signal.
A short description of experiment [18]: small-molecule microarray binders of probe aNog, primary screen, biochemical, biotinylated probe, 635/667 nm fluorescence (AID 1115).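 Note: probe is biotinylated aNog protein used at 0.15 µg/mL for 1 h at 4 C; z-score combines 667 nm fluorescence of each spot with its signal to noise.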 The conditions noted are these: higher = more signal.
Experiment [19] addresses Torsin-1A-interacting protein 1 (Homo sapiens) (UniProt Q5JTV8). Put plainly: LAP1 binders from COS7 cell lysate, primary screen, small-molecule microarray, 635/667 nm fluorescence (AID 1116). Particulars: COS7-hLAP1 lysate binding, 635 nm fluorescence, higher = more signal.
Experiment [20] concerns the target Alpha-bungarotoxin (Bungarus multicinctus) (UniProt P60615). The experiment in a line: alpha-bungarotoxin binders on microarray, profiling panel, artefact control for SMM control protein annotation, biochemical, small-molecule microarray, Alexa647 label, 635/667 nm fluorescence (AID 1117). The conditions noted are these: alpha-BTX-A647 binding fluorescence, higher = more signal.

Fibroblast growth factor 10 (Homo sapiens), sequence (O15520 whole entry, looked up): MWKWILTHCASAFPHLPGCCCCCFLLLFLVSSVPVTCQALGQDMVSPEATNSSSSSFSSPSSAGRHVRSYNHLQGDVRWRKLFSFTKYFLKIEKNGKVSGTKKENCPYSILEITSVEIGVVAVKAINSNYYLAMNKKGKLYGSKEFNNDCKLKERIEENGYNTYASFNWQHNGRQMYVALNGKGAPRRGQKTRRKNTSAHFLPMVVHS
Alpha-bungarotoxin (Bungarus multicinctus), sequence (P60615 whole entry, looked up): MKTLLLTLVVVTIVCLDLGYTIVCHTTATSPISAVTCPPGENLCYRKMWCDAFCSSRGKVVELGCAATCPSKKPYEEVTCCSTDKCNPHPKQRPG
Dickkopf-related protein 1 (Homo sapiens), sequence (O94907 whole entry, looked up): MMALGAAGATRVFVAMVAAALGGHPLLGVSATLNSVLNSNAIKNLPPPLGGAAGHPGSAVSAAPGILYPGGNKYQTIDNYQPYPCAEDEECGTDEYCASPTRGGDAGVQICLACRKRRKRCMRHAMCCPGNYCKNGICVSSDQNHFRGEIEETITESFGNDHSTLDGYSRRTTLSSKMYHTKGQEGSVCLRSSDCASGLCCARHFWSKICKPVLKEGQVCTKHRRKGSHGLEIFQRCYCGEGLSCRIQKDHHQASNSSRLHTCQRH
Follistatin-related protein 3 (Homo sapiens), sequence (O95633 whole entry, looked up): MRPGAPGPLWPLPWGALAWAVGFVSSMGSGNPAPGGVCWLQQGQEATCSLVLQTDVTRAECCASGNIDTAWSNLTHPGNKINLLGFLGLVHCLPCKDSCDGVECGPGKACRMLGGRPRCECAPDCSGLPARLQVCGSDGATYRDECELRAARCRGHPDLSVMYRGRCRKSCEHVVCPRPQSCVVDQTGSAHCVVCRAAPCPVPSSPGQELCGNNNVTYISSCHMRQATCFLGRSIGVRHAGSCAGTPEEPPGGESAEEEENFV
Torsin-1A-interacting protein 1 (Homo sapiens), sequence (Q5JTV8 whole entry, looked up): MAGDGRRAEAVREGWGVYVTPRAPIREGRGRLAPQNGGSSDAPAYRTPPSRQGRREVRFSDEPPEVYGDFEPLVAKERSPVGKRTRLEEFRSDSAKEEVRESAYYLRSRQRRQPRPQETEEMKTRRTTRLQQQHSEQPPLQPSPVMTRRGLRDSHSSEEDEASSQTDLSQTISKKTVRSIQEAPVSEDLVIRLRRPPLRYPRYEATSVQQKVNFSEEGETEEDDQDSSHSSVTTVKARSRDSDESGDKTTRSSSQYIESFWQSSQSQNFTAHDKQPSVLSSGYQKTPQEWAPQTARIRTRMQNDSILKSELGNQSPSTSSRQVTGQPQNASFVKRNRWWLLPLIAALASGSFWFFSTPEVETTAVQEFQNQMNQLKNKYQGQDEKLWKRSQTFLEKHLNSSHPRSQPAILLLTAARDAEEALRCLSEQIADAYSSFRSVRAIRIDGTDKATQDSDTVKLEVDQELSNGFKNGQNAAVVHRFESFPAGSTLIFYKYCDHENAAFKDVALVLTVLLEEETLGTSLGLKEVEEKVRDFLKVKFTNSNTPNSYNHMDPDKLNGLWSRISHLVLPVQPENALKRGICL
Epidermal growth factor receptor (Homo sapiens), sequence (P00533 whole entry, looked up): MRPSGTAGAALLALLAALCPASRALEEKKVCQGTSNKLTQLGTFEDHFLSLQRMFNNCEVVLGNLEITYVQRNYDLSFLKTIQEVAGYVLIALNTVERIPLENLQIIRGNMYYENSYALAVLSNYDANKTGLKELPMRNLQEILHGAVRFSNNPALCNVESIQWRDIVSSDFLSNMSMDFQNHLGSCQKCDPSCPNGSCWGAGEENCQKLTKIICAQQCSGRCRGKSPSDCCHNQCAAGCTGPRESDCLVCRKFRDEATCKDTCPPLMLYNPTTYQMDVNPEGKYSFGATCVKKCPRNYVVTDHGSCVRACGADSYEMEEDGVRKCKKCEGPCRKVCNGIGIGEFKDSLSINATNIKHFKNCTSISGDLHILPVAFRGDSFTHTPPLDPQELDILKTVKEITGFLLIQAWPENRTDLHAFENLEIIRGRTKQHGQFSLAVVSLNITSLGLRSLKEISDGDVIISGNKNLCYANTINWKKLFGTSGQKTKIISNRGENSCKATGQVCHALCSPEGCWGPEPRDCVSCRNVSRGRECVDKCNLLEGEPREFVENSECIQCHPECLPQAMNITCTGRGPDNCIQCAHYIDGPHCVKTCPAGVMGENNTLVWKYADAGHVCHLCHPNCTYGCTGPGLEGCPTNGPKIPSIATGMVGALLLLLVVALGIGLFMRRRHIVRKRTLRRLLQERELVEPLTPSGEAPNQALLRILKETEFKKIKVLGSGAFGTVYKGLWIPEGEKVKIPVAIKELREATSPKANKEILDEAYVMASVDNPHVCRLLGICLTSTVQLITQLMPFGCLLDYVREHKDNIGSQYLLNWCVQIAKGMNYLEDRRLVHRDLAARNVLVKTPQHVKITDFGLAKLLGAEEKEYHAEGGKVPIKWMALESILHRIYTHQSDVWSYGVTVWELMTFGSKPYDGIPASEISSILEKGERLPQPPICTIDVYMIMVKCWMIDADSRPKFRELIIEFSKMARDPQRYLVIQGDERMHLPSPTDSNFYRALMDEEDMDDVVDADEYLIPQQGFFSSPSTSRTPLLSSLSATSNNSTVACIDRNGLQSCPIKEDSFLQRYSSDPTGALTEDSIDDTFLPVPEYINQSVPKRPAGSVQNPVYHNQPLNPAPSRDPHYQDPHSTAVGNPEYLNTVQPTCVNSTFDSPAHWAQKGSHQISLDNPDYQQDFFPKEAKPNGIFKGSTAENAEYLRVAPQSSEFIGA
Left-right determination factor 2 (Homo sapiens), sequence (O00292 whole entry, looked up): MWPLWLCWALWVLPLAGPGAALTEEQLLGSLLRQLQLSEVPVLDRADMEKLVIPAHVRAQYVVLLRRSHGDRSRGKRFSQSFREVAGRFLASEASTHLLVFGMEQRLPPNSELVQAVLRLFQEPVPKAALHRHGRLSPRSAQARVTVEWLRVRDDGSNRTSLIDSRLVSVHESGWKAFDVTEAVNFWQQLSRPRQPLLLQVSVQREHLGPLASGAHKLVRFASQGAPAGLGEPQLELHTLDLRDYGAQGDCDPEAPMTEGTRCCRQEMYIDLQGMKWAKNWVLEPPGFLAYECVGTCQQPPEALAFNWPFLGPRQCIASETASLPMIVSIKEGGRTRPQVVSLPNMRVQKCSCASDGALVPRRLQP

For the compound `O=C(CS)NCCCCCCNC(=O)[C@@H]1C[C@@H]2C(=O)N3CCC[C@H]3C(=O)N2[C@@H]1c1ccc(O)cc1`, the composite z-score in experiment [1] is 0.425; in [2] it was -0.207; in [3], 0.597; in experiment [5], -0.252; in experiment [6], 0.691; in experiment [7], -0.226. The composite z-score is -0.32 in [8]; 0.17 in experiment [9]; -0.41 in experiment [10]; 1.41 in experiment [11]; -0.793 in experiment [13]; 0.347 in [14]. For the same compound, the composite z-score in [15] was 0.0689; in experiment [16] it was 0.0868; in [17], -0.0146; in experiment [18], -0.264; in [19], 1.35; in experiment [20] it was 0.139. In addition, the z-score in experiment [4] is 0.552 (inactive); in [12], -0.695.

In the case of `Cc1ccccc1C(O)C1C=CC2C(=O)N(C)C(=O)C2N1N1CCCCC1` (stereo not given), the composite z-score in [1] was 1.29; in experiment [2], 0.837; in experiment [3] it was 0.906; in [5], 0.975; in experiment [6], 1.04; in experiment [7], 0.628. For the same compound, the composite z-score in [8] amounted to 0.621; in experiment [9], 0.215; in experiment [10] it was 1.28; in experiment [11], 1.05; in experiment [13], 0.163; in experiment [14], 0.8. Besides, the composite z-score in experiment [15] is 0.413; in [16], 0.0403; in [17] it was 0.254; in experiment [18] it was 1.72; in experiment [19], 1.65; in [20], 1.04. The z-score in [4] was 1.28 (inactive); in experiment [12] it was -0.18.

`CC(C)(C)OC(=O)CC[C@@]1(C(=O)NCCN2CCOCC2)N=C(c2ccc(OCCCO)cc2)O[C@@H]1c1ccccc1`: the composite z-score came out at 1.48 in experiment [1]; 1.06 in [2]; 1.11 in [3]; 1.01 in experiment [5]; 0.896 in experiment [6]; 0.335 in experiment [7]. In addition, the composite z-score in experiment [8] was 1.05; in [9], 0.126; in experiment [10] it was 0.767; in [11], 0.925; in [13], 0.356; in experiment [14] it was 1.59. Also, the composite z-score in [15] is 0.53; in [16], 0.0095; in experiment [17], -0.138; in experiment [18] it was -0.193; in [19] it was 0.414; in experiment [20], 2.08. The z-score was -1.16 (inactive) in experiment [4] and 0.988 in [12].

Consider `N#Cc1ccc(NN2C(C(O)c3ccc([N+](=O)[O-])cc3)C=CC3C(=O)N(c4ccccc4)C(=O)C32)cc1` (stereo not given), for which the composite z-score in [1] was found to be 1.29; in experiment [2] it was 0.829; in [3], 1.08; in experiment [5], 0.626; in experiment [6], 0.751; in experiment [7], 0.0159. Also, the composite z-score in [8] is 0.422; in [9], -0.392; in [10], 0.787; in experiment [11], 0.61; in experiment [13] it was 0.0872; in experiment [14], 0.971. Further, the composite z-score in experiment [15] is 0.235; in [16] it was 0.119; in experiment [17], 0.935; in experiment [18], 1.18; in [19] it was 0.818; in experiment [20] it was 0.752. For the same compound, the z-score in experiment [4] is 2.23 (inactive); in [12], 0.69.

Regarding `O=C1OCC=C[C@H]2OC34C=CCN(c5ccc(Cl)cc5)C(=O)[C@H]3N(CCCCCCO)C(=O)[C@@H]4[C@@H]12` (stereo not given in full), the composite z-score was 2.08 in experiment [1]; 0.0526 in experiment [2]; 0.731 in experiment [3]; -1.17 in [5]; -0.799 in experiment [6]; -1.78 in experiment [7]. For the same compound, the composite z-score in experiment [8] is -1.58; in [9] it was -1.22; in experiment [10], -0.087; in [11] it was -0.851; in experiment [13], -1.21; in [14], -0.123. For the same compound, the composite z-score is 0.174 in experiment [15]; -0.128 in experiment [16]; 0.0062 in experiment [17]; 0.46 in experiment [18]; -0.143 in experiment [19]; -1.34 in experiment [20]. The figures for the z-score in experiment [4] and in experiment [12] were -0.313 (inactive) and -0.493, respectively.

As for `COc1ccc(C#Cc2ccc3c(c2)[C@]2(C(=O)N3)[C@H](c3ccc(O)cc3)N3[C@H](c4ccccc4)[C@H](c4ccccc4)OC(=O)[C@H]3[C@@H]2C(=O)NC[C@H](O)c2ccccc2)cc1`, the composite z-score in experiment [1] came out at 1.14; in experiment [2] it was 0.155; in experiment [3], 0.397; in [5] it was 0.94; in [6], 0.755; in [7], 0.206. Also, the composite z-score in experiment [8] turned out to be 0.801; in experiment [9], 0.233; in experiment [10] it was 0.282; in experiment [11], 1.33; in [13], 0.0197; in experiment [14], 0.199. Besides, the composite z-score in [15] is 0.689; in experiment [16] it was 0.164; in experiment [17] it was -0.138; in experiment [18], 0.305; in experiment [19], 0.818; in experiment [20] it was 1.26. The z-score in experiment [4] was -1.02 (inactive); in experiment [12], -1.63.
